Screens: PubChem BioAssay, National Center for Advancing Translational Sciences (NCATS)
Only some compounds are listed: those with a hit (about 7.5% of all), similar ones and a draw of the others.
NPC1 prom act – activators of NPC1 promoter. Huh7 NPC1 promoter luciferase reporter, 24 h. AID 485313. Potency, µM (highest dose often 9.22 µM), without a hit: top-dose activation, hits mostly activators. 2.4% of 320,000 active; also: % of control where 0% means no effect; nearly all actives have a fitted effect of over 60% in size
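Luminescence from an NPC1 promoter-driven luciferase reporter in stably transfected Huh7 cells was measured after 24 h compound treatment at 37 °C, followed by 10 min ambient incubation with luciferase detection reagent.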
ELG1 genotoxic – induces genotoxicity in HEK293T cells with luciferase-tagged ELG1; HEK293T ELG1-luciferase reporter, luminescence, 16 h; Potency, µM (top dose mostly 46 µM), for inactives: at the top dose activity change, positive = activation, actives largely listed as activators; 1.3% of 330,000 active; AID 504466; also: % of control where 0% means no effect; nearly all actives have a fitted effect of over 60% in size
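ELG1-luciferase HEK293T cells, 2,000/well; compound pinned in; 16 hr, 37 °C, 5% CO2; ONE-Glo, 30 min RT; luminescence on CCD imager.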
SMN2 splice up – SMN2 splice variant enhancement | HEK293 SMN2-luciferase splicing reporter, luminescence, 30-36 h | Potency, µM (doses to about 46.1 µM), for inactives: at the top dose activity change, positive = activation, hits mostly activators | 2.8% of 210,000 active | AID 1458; also: % of control where 0% means no effect; nearly all actives have a fitted effect of over 55% in size
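qHTS luciferase splicing reporter: luminescence rises when SMN2 exon 7 is included in transfected HEK293 cells. Compound exposure lasted 30-36 h at 37C, with 4.5 mM final sodium butyrate as control, followed by a ONE-Glo read.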
Rab9 prom act – activators of Rab9 promoter. Huh7 Rab9 promoter-luciferase reporter, luminescence, 24 h. Potency, µM (series often up to 9.22 µM), without a hit: top-dose activation, negative = inhibition, hits mostly activators. 2.8% of 320,000 active; also: % of control where 0% means no effect; nearly all actives have a fitted effect of over 60% in size
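Quantitative HTS format; Huh7 Rab9-luciferase reporter cells (1500/well) receive compound 2 h post-plating, incubate 24 h at 37 °C, then get luciferase reagent for 10 min before luminescence reading.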
Luc counter – blocks Kinase-Glo luciferase, a counter-screen artifact; Q27757; Kinase-Glo luciferase, ATP luminescence, 8 min; Potency, µM (highest dose often 38.3 µM), for the others: top-dose activity change, negative = inhibition, most hits filed as inhibitors; 0.28% of 200,000 active; also: % is scaled to controls: 0 for no effect and ±100 for the full control effect; nearly all actives have a fitted effect of over 60% in size
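Light output from Kinase-Glo luciferase with luciferin and 10 uM ATP in 50 mM imidazole pH 7.2, KCl, MgCl2, Tween 20, BSA; compound pin-delivered, 8-min ambient incubation, then luminescence read.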
FLuc modulator – firefly luciferase modulation, counter-screen for miR-21 project; purified FLuc, Km substrates, luminescence inhibition; P08659; 6.9% of 360,000 active; Potency, µM (titrated, usually from 57.5 µM), for inactives: top-dose activity change, negative = inhibition, usual class: inhibitors;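 also: plate controls were vehicle for no effect and reference inhibitor for full effect; nearly all actives have a fitted effect of over 55% in size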
Target sequence (P08659 whole entry, looked up): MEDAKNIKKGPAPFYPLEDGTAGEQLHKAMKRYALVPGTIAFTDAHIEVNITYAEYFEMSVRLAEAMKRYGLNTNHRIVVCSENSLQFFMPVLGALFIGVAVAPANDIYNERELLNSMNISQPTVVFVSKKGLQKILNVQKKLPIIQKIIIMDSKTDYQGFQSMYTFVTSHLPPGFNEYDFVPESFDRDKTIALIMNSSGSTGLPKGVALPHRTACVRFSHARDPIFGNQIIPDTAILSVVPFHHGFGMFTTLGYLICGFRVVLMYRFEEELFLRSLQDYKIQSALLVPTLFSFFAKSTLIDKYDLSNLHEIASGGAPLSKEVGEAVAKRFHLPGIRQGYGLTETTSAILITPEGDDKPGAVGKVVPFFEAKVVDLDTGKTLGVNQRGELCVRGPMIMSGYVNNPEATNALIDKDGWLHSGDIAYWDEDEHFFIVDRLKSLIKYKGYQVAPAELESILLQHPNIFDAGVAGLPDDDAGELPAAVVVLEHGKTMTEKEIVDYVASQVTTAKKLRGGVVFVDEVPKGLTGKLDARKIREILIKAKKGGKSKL
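Purified P. pyralis luciferase (10nM final) with 10uM D-luciferin and 10uM ATP (Km levels) in 50mM Tris acetate pH 7.5, 10mM Mg acetate, 0.01% Tween-20, 0.05% BSA; qHTS 6-point titration, ~60 µM downward; luminescence read.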
The depositor's hits bear a star; ? = inconclusive; . = no result shown; [ ] = remark or other dose. Calls follow the shape of the dose curve; as a rule, active = well fitted curve in the direction sought with a large enough effect; inconclusive = small, poorly fitted or top-dose-only effect, or another doubt; inactive = no such curve, though single readings can be large; an effect the other way counts as inactive or inconclusive. Potency is read from the fitted curve at half-maximal effect.

SMILES | NPC1 prom act | ELG1 genotoxic | SMN2 splice up | Rab9 prom act | Luc counter | FLuc modulator
CCc1ccc(NC(=O)CSc2nnnn2C)cc1 | ? | 13%[9.26 µM] | . | ? | . | 24µM*
COc1ccc2c(c1)CC(C(=O)Nc1cc(Cl)ccc1C)CO2 (stereo not drawn) | . | . | . | . | . | -2%
CN(C(=O)c1cc2sccc2n1C)C1CCCCC1 | 4µM* | ? | 13µM* | 3.2µM* | 1% | 13µM*
Cc1c(C(=O)Nc2cccc(C(F)(F)F)c2)oc2ccc(S(=O)(=O)N3CCOCC3)cc12 | -12% | -11% | -27% | -15% | 1% | 1%
CCSc1nnc(NC(=O)CC)s1 | 0% | -3% | -5% | -5% | 0% | 0%
O=C(NC1CCCC1)c1cc(-c2cccs2)on1 | 1.6µM* | 9.2µM* | ? | 2µM* | -4% | 4.8µM*
COc1ccc(C(=O)N/N=C/c2sc3ccccc3c2O)cc1 | -30% | ? | -95% | -42% | -2% | 13µM*
